Test [1] addresses Glucocorticoid receptor (Homo sapiens) (UniProt P04150). Kind of test: ATG_GR_TRANS: Attagene TRANS-FACTORIAL HepG2 Assay for human Glucocorticoid Receptor (GR) (AID 2282978; active = hit-call score of the fitted dose curve at least 0.9, where 1 is the maximum;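 also: activators score as hits since higher reporter transcript over DMSO is fitted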). Particulars: HepG2 Attagene TRANS GR reporter, mRNA transcription. The essentials:
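Exogenous NR-GAL4 fusion activity was assessed through induced GAL4-UAS reporter transcripts in transfected human HepG2 cells, quantified after 24 h by RT-PCR and fluorescent capillary electrophoresis with DMSO as baseline.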

Test [2] addresses Oxysterols receptor LXR-alpha (Homo sapiens) (UniProt Q13133). Kind of test: ATG_LXRa_TRANS: Attagene TRANS-FACTORIAL HepG2 Assay for human Liver X Receptor alpha (LXRa) (AID 2282980; active = hit-call score of the fitted dose curve at least 0.9, where 1 is the maximum). Particulars: HepG2 Attagene TRANS reporter, LXRa transactivation. The essentials:
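Chemical-induced reporter mRNA measured by RT-PCR with fluorescent labelling and capillary electrophoresis after 24 h dosing of transiently transfected HepG2 cells expressing exogenous NR-Gal4 chimeras; increases scored against DMSO baseline.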

Test [3] in a line: ATG_M_32_TRANS: Attagene TRANS-FACTORIAL HepG2 Assay for M32 Transcription Factor (Internal Marker) (AID 2282984; active = hit-call score of the fitted dose curve at least 0.9, where 1 is the maximum;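 also: transcript level of a background control reporter unit measured by RT-PCR and capillary electrophoresis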). Particulars: HepG2 Attagene TRANS M32 internal marker reporter. The essentials:
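Capillary electrophoresis of 6-FAM-labelled reporter fragments gives the signal; data fitted for gain over DMSO negative control. Source: HepG2 cells bearing transient multiple reporter transcription units, 24 h exposure.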

The target in test [4] is Transcriptional activator Myb (Homo sapiens) (UniProt P10242). The test can be described thus: ATG_Myb_CIS: Attagene CIS-FACTORIAL HepG2 Assay for human Myeloblastosis (Myb) Proto-Oncogene Transcription Factor (AID 2282986). Particulars: HepG2 Attagene CIS-FACTORIAL Myb reporter transcription; actives raise or lower the signal. The method, boiled down:
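In this HepG2 transient-transfection format, cis-regulated reporter mRNA is quantified 24 h post-dosing by RT-PCR with capillary electrophoresis, fitted bidirectionally to DMSO baseline.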

The target in test [5] is Nuclear respiratory factor 1 (Homo sapiens) (UniProt Q16656). Kind of test: ATG_NRF1_CIS: Attagene CIS-FACTORIAL HepG2 Assay for human Nuclear Respiratory Factor 1 (NRF1) Orphan Gene (AID 2282987). The note with it: HepG2 NRF1 cis-element reporter, Attagene multiplex; actives raise or lower the signal. The method, boiled down:
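Using DMSO as baseline, gain- or loss-of-signal was fitted for reporter mRNA levels in HepG2 cells transiently transfected with cis-regulated reporter units. Samples were taken 24 h after dosing and read by RT-PCR with capillary electrophoresis.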

Test [6] in a line: ATG_NFI_CIS: Attagene CIS-FACTORIAL HepG2 Assay for human Nuclear Factor I (NFI) (AID 2282989). The note with it: HepG2 cis-regulatory reporter, NFI response element transcription; actives raise or lower the signal. The essentials:
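Transient MRTU transfection of HepG2 → 24 h chemical dosing → total RNA, oligo(dT) RT → PCR, 6-FAM primer extension, HpaI cut → capillary electrophoresis. Endpoint fitted bidirectionally relative to DMSO.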

The target of test [7] is Myc proto-oncogene protein (Homo sapiens) (UniProt P01106). The test can be described thus: ATG_Myc_CIS: Attagene CIS-FACTORIAL HepG2 Assay for human Myelocytomatosis (Myc) Proto-Oncogene Transcription Factor (AID 2282990). The note with it: HepG2, Attagene cis-reporter transcription factor activity; actives raise or lower the signal. The essentials:
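Read-out: fluorescent reporter mRNA fragments resolved by capillary electrophoresis after RT-PCR. Human HepG2 liver cells carried transfected cis-element reporter units and were dosed for 24 h. Gain or loss of signal fitted relative to DMSO baseline.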

The nature of test [8]: ATG_NF_kB_CIS: Attagene CIS-FACTORIAL HepG2 Assay for human Nuclear Factor Kappa B (NF-kB) (AID 2282991). Particulars: HepG2 Attagene cis-factorial NF-kB reporter mRNA; actives raise or lower the signal. The essentials:
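Endpoint from a 52-component multiplexed HepG2 reporter panel: cis-regulated transcription units transiently transfected, 24 h dosing, reporter mRNA quantified by RT-PCR and capillary electrophoresis, scored as increase or decrease against DMSO.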

Test [9] is described as follows: ATG_NRF2_ARE_CIS: Attagene CIS-FACTORIAL HepG2 Assay for human Nuclear Factor Erythroid 2 Related Factor 2 (NFR2) response to Antioxidant Response Elements (ARE) (AID 2282992).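 As to AC50: reporter mRNA level measured by RT-PCR and capillary electrophoresis fluorescence.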 The note with it: HepG2 Attagene ARE/NRF2 reporter, transcription factor activity; actives raise or lower the signal. The essentials: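 HepG2 cells transiently transfected with multiplexed cis-regulated reporter transcription units measure endogenous transcription factor activity. Reporter mRNA at 24 h is quantified by RT-PCR, fluorescent labelling and capillary electrophoresis, with bidirectional fitting relative to DMSO.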

Test [10] in a line: ATG_Oct_MLP_CIS: Attagene CIS-FACTORIAL HepG2 Assay for human Octamer-Binding Transcription Factor (Oct) (AID 2282993). The note with it: HepG2 Attagene cis-factorial Oct reporter, mRNA; actives raise or lower the signal. The essentials: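 Transient MRTU transfection of HepG2 → 24 h compound treatment → RNA isolation, reverse transcription, PCR → 6-FAM primer extension, HpaI digest → capillary electrophoresis. Activity fitted both directions against DMSO.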

Test [11] deals with Cellular tumor antigen p53 (Homo sapiens) (UniProt P04637). The test can be described thus: ATG_p53_CIS: Attagene CIS-FACTORIAL HepG2 Assay for human p53 Transcription Factor (AID 2282994). The note with it: HepG2 p53 cis-element reporter, Attagene mRNA; actives raise or lower the signal. The essentials:
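HepG2 cells transiently transfected with multiplexed cis-regulated reporter transcription units read endogenous TF activity. After 24 h compound exposure, reporter mRNA was quantified by RT-PCR, fluorescent labelling, HpaI digestion and capillary electrophoresis; bidirectional fits versus DMSO baseline.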

Test [12] is described as follows: BSK_3C_TissueFactor: BioMAP Diversity Plus: 3C Assay for Tissue Factor Biomarker Activity (AID 2282997). Particulars: BioMAP 3C HUVEC, tissue factor biomarker readout; actives raise or lower the signal. The method, boiled down:
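Dosing of human umbilical vein endothelial cells preceded a 24 h incubation. Tissue Factor was then read by ELISA, with increases and decreases both scored relative to DMSO controls.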

Test [13] can be described thus: BSK_3C_uPAR: BioMAP Diversity Plus: 3C Assay for Urokinase-type plasminogen activator receptor (uPAR) Biomarker Activity (AID 2282998). The note with it: BioMAP 3C HUVEC, uPAR biomarker ELISA; actives raise or lower the signal. The essentials:
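ELISA readout of uPAR on human vascular endothelium (umbilical vein primary cells), taken 24 h after chemical dosing. Increases and decreases are both fitted relative to DMSO vehicle.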
Background: ELISA stands for enzyme-linked immunosorbent assay.

Test [14] in a line: BSK_3C_VCAM1: BioMAP Diversity Plus: 3C Assay for Vascular cell adhesion molecule 1 (VCAM1) Biomarker Activity (AID 2282999). The note with it: BioMAP 3C HUVEC, VCAM1 ELISA, cytokine-stimulated; actives raise or lower the signal. The method, boiled down:
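Human umbilical vein endothelial cells (3C system), biomarker read by ELISA 24 h after dosing; bidirectional fit against DMSO baseline. Cytotoxicity tracked by SRB total-protein staining in parallel cultures at biomarker time.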

The nature of test [15]: BSK_4H_Eotaxin3: BioMAP Diversity Plus: 4H Assay for Eotaxin 3 Biomarker Activity (AID 2283000).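 As to outcome: CCL26 protein level quantified by ELISA in parallel with SRB cytotoxicity check.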 The note with it: primary human endothelial cells (HUVEC); actives raise or lower the signal. The essentials:
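Human umbilical vein endothelial cells (BSK_4H system) dosed with test chemical; Eotaxin-3 (CCL26) measured by ELISA 24 h after dosing. Bidirectional curve fitting relative to DMSO negative control as baseline.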

Test [16] deals with human Peroxisome Proliferator-activated Receptor alpha (PPARa), PPARA (gene 5465) (UniProt Q07869). The test can be described thus: ATG_PPARa_TRANS: Attagene TRANS-FACTORIAL HepG2 Assay for human Peroxisome Proliferator-activated Receptor alpha (PPARa) (AID 2283001; active = hit-call score of the fitted dose curve at least 0.9, where 1 is the maximum). The essentials:
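Measures transcriptional activity of an exogenous chimeric PPARa-Gal4 protein in transiently transfected HepG2 cells after 24 h dosing. Reporter mRNA quantified via RT-PCR and capillary electrophoresis; DMSO served as negative control.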

Test [17] has as its target Bile acid receptor (Homo sapiens) (UniProt Q96RI1). The test can be described thus: ATG_FXR_TRANS: Attagene TRANS-FACTORIAL HepG2 Assay for Farnesoid X Receptor (FXR) (AID 2282979; active = hit-call score of the fitted dose curve at least 0.9, where 1 is the maximum;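 also: hits raise reporter mRNA above DMSO so AC50 marks FXR activation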). Particulars: HepG2 Attagene TRANS FXR-GAL4 reporter transcription. The essentials: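 Reporter transcripts from transfected HepG2 cells were measured 24 h after dosing, using RT-PCR with capillary electrophoresis of 6-FAM-labelled fragments. The read-out reflects activity of exogenous FXR-Gal4 chimera on GAL4-UAS units, with induction relative to DMSO.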

Test [18] addresses Oxysterols receptor LXR-beta (Homo sapiens) (UniProt P55055). The test can be described thus: ATG_LXRb_TRANS: Attagene TRANS-FACTORIAL HepG2 Assay for human Liver X Receptor beta (LXRb) (AID 2282981; active = hit-call score of the fitted dose curve at least 0.9, where 1 is the maximum). Particulars: HepG2 Attagene TRANS GAL4-LXRb reporter, mRNA. The method, boiled down: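 Gain-of-signal mRNA reporter endpoint, DMSO as negative control. Transiently transfected HepG2 cells carrying the NR-Gal4 chimera and GAL4-UAS reporter units were treated 24 h; transcripts quantified by RT-PCR and capillary electrophoresis fluorescence.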

The nature of test [19]: ATG_M_06_TRANS: Attagene TRANS-FACTORIAL HepG2 Assay for M06 Transcription Factor (Internal Marker) (AID 2282983; active = hit-call score of the fitted dose curve at least 0.9, where 1 is the maximum). The note with it: HepG2 Attagene TRANS M06 internal marker reporter. The essentials:
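Cells: HepG2, transient multi-reporter transfection. Exposure: 24 h. Detection: RT-PCR, 6-FAM labelling, HpaI digestion (2 h, 37 °C), capillary electrophoresis. Baseline: DMSO.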

Test [20] deals with Nuclear receptor subfamily 4 group A member 2 (Homo sapiens) (UniProt P43354). Kind of test: ATG_NURR1_TRANS: Attagene TRANS-FACTORIAL HepG2 Assay for human Nuclear Receptor Related Protein 1 (NURR1) (AID 2282985; active = hit-call score of the fitted dose curve at least 0.9, where 1 is the maximum). Particulars: HepG2 Attagene TRANS reporter, mRNA readout. The essentials:
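HepG2 / transient MRTU transfection / 24 h compound exposure / RT-PCR + CE fluorescence of reporter mRNA / gain-of-signal vs DMSO.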

Results filed as inconclusive are left out. Activity calls are given as the source filed them. The calls were made as follows, unless noted: active = hit-call score of the fitted dose curve at least 0.9, where 1 is the maximum; inactive = score below 0.9.

As usually defined, the AC50 is the midpoint of the concentration-response curve, whichever way the signal moves.

Sequence of Cellular tumor antigen p53 (Homo sapiens) (P04637 whole entry, looked up): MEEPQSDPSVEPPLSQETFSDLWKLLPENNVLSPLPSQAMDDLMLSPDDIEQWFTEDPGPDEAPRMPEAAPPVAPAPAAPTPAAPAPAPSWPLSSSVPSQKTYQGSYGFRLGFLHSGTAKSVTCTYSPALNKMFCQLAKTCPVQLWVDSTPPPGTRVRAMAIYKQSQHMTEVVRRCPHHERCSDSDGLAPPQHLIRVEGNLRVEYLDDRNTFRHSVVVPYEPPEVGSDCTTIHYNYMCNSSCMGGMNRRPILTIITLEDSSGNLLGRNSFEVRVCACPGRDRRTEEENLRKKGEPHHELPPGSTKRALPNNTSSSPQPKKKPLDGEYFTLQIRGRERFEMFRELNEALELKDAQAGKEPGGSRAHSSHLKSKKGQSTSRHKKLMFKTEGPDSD
Sequence of human Peroxisome Proliferator-activated Receptor alpha (PPARa), PPARA (gene 5465) (Q07869 whole entry, looked up, the tested form may be a part): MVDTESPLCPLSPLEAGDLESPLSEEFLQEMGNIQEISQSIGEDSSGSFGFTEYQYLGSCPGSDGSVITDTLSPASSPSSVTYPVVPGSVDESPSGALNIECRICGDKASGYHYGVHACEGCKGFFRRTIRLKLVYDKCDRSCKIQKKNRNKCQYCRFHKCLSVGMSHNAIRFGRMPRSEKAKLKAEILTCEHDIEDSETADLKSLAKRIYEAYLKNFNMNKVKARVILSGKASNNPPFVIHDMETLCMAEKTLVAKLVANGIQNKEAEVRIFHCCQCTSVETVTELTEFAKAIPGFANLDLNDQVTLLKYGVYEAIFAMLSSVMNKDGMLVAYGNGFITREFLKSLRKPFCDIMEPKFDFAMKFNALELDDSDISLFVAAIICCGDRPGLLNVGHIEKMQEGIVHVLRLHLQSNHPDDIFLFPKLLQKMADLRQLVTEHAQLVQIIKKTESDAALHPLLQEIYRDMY
Sequence of Oxysterols receptor LXR-alpha (Homo sapiens) (Q13133 whole entry, looked up, the tested form may be a part): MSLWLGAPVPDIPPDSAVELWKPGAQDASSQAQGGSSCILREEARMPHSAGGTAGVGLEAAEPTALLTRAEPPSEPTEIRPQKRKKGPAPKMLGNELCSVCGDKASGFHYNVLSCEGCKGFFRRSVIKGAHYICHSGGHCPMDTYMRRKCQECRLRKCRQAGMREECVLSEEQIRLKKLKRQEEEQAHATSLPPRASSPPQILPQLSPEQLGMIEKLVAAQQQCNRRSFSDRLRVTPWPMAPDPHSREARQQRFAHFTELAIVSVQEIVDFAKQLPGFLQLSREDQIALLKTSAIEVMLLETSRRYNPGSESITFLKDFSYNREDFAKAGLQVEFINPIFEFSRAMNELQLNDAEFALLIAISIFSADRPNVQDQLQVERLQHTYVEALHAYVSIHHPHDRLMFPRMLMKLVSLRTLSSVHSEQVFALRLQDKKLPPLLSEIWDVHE
Sequence of Nuclear receptor subfamily 4 group A member 2 (Homo sapiens) (P43354 whole entry, looked up): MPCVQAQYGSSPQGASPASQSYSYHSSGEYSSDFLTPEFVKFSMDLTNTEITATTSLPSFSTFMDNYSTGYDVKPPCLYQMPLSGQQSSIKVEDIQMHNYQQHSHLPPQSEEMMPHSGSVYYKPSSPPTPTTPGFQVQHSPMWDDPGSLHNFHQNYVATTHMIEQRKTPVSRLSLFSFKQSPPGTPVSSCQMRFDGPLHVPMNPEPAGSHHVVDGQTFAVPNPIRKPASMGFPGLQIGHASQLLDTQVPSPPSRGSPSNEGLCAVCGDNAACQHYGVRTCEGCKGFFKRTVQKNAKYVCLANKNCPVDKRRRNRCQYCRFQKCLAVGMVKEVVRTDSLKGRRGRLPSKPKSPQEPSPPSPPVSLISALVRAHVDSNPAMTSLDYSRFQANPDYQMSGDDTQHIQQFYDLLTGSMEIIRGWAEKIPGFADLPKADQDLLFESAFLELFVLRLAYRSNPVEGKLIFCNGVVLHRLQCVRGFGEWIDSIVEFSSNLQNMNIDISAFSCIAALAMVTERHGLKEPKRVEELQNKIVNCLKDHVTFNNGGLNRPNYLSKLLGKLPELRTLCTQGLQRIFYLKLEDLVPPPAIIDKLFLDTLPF
Sequence of Bile acid receptor (Homo sapiens) (Q96RI1 whole entry, looked up, the tested form may be a part): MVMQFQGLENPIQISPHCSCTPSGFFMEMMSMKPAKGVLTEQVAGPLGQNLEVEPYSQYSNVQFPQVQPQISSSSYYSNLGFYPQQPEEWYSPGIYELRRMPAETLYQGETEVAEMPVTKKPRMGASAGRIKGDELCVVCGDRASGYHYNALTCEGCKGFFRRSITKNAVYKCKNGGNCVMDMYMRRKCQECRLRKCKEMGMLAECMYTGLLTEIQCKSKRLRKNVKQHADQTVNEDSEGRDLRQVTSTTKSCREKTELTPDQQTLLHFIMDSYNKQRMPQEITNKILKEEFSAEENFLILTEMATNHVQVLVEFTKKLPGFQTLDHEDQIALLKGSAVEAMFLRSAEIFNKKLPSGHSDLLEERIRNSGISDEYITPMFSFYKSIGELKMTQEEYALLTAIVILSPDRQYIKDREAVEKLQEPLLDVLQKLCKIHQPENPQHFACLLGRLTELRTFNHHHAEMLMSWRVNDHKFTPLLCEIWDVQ
Sequence of Oxysterols receptor LXR-beta (Homo sapiens) (P55055 whole entry, looked up, the tested form may be a part): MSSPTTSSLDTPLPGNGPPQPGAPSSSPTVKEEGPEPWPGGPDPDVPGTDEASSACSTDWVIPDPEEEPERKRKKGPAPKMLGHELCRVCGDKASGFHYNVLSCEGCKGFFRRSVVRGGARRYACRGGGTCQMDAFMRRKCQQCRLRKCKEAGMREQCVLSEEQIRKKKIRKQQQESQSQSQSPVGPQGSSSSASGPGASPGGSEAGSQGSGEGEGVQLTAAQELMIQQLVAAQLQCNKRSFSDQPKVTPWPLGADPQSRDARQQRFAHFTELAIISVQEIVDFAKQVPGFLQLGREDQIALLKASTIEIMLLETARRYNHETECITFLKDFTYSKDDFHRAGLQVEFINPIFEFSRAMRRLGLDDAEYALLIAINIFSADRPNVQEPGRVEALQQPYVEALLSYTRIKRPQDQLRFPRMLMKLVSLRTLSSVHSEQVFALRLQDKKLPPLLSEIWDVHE
Sequence of Transcriptional activator Myb (Homo sapiens) (P10242 whole entry, looked up): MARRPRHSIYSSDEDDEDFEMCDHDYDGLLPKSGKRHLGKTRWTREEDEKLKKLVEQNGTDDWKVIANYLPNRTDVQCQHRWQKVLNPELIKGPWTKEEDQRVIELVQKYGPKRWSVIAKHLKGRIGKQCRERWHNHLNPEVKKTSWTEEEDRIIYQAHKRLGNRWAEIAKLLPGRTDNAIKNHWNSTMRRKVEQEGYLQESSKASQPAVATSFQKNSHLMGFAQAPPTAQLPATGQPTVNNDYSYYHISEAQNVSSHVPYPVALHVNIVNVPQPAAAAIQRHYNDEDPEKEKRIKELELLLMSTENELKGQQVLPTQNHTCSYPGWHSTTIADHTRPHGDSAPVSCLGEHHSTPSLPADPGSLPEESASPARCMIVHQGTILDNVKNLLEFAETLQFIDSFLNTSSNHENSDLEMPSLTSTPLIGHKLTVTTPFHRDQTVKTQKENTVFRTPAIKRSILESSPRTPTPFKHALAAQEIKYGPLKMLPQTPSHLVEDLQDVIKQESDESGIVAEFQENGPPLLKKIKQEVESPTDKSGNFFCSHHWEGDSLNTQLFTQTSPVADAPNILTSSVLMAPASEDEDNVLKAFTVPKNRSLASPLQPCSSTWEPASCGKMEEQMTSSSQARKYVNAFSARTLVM
Sequence of Myc proto-oncogene protein (Homo sapiens) (P01106 whole entry, looked up, the tested form may be a part): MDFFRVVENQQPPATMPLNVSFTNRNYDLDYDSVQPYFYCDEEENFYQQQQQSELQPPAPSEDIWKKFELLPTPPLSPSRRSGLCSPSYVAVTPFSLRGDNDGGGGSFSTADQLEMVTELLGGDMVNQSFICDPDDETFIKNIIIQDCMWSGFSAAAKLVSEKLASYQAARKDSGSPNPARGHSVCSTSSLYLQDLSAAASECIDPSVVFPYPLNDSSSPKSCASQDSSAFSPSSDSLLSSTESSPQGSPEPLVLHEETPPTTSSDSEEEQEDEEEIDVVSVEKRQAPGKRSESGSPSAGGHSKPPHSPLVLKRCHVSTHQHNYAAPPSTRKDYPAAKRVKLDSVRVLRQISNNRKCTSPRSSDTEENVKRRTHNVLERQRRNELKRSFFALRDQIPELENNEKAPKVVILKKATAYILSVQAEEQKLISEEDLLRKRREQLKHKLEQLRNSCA
Sequence of Glucocorticoid receptor (Homo sapiens) (P04150 whole entry, looked up, the tested form may be a part): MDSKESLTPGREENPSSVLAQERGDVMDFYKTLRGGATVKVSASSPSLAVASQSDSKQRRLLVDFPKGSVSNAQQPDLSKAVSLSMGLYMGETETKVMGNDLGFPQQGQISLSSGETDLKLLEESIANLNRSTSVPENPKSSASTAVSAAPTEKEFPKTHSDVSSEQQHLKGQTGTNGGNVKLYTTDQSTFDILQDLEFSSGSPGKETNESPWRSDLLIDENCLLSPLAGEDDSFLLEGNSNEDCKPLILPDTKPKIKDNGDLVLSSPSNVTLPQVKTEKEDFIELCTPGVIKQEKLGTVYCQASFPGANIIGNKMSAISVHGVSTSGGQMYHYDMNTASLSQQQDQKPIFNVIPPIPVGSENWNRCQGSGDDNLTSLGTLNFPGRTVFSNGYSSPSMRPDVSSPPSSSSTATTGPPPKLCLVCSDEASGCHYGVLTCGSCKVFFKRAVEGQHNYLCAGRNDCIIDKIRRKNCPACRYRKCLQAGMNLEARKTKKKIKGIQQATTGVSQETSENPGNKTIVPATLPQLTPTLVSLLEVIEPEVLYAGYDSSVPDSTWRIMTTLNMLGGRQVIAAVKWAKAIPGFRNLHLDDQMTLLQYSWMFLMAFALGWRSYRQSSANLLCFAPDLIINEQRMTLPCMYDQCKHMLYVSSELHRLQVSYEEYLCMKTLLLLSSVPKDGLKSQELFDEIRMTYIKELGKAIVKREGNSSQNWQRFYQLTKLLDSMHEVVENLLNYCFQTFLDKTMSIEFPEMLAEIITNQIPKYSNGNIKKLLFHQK

As for `O=C(Oc1ccc(Br)cc1)N1CCN2CCC1CC2`, the compound was called inactive in test [1], in [2], in [3], in test [4], in test [5] and in [6]. Further, the result in test [7], in test [9], in [10], in test [12], in [13] and in test [14] was inactive. Besides, the result in [15] and in [16] was inactive. Besides, the AC50 in test [8] is 60.9 µM (active); in test [11], 64.9 µM (active).
Regarding `CCC(C)c1ccc(O)cc1` (configuration not stated), the call in test [1], in test [17], in test [18], in test [19], in test [3] and in test [20] was inactive. Moreover, the call in test [4], in [5], in test [6], in [7], in test [11] and in [12] was inactive. Further, the outcome in test [13], in test [14], in test [15] and in test [16] was inactive. For the same compound, the values for the AC50 in test [8], in test [9] and in [10] were 100 µM (active), 67.3 µM (active) and 67.9 µM (active), respectively.
Take `Clc1ccc(C(c2ccc(Cl)cc2)C(Cl)Cl)cc1`: the compound was classed as inactive in test [1], in test [17], in [18], in test [19], in test [3] and in test [20]. In addition, the compound was called inactive in test [4], in test [5], in [8], in [11] and in test [16]. The half-maximal activity concentration (AC50) in test [6] is 60.5 µM (active); in test [7], 44.6 µM (active); in test [9] it was 51.1 µM (active); in test [10], 49.7 µM (active); in [12], 32.2 µM (active); in [13] it was 14.1 µM (active). Also, the AC50 in [14] is 31.4 µM (active); in test [15], 28.7 µM (active).
In the case of `O=P(OCCCl)(OCCCl)OCCCl`, the compound was classed as inactive in test [1], in test [17], in [18], in test [3], in test [4] and in test [5]. Besides, the call in test [6], in test [7], in [9], in [10], in test [11] and in test [14] was inactive. Further, the result in [15] was inactive.
In the case of `CCCCCCCCOC(=O)c1ccc(C(=O)OCCCCCCCC)c(C(=O)OCCCCCCCC)c1`, the compound was called inactive in test [1], in [2], in [20], in test [4], in test [5] and in test [6]. For the same compound, the result in test [7], in test [8], in test [9], in test [10], in [11] and in test [13] was inactive. Also, the result in [14], in test [15] and in test [16] was inactive.
As for `Nc1ccc([N+](=O)[O-])cc1`, the compound was called inactive in test [1], in [17], in [2], in test [18], in [19] and in [3]. Besides, the outcome in [20], in test [4], in test [5], in test [6], in [7] and in test [8] was inactive. Moreover, the result in [9], in test [10], in test [11], in test [12], in test [13] and in [14] was inactive. The result in test [15] and in [16] was inactive.

The values are drawn from PubChem BioAssay (EPA / NIEHS).
